Records with an inconclusive call do not appear. The source made the active and inactive calls. Calls come from the whole dose curve; as a rule, active = well fitted curve in the direction sought with a large enough effect; inconclusive = small, poorly fitted or top-dose-only effect, or another doubt; inactive = no such curve, though single readings can be large; an effect the other way counts as inactive or inconclusive.

Experiment [1] can be described thus: qHTS of pediatric cancer cell lines to identify multiple opportunities for drug repurposing: Primary screen for DAOY cells (AID 1347090). Note: nearly all actives have a fitted effect of over 55% in size. Note: potency is the fitted concentration of half-maximal effect. In short, it runs like this: (§1)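 Viability measured as metabolically active cells via CellTiter-Glo luminescence following 48 hours of compound exposure, 11-point dilutions in confirmatory testing. 500-1,000 cells/well plated 5 hours before dosing; controls were DMSO and 2.3 µM bortezomib.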

A short description of experiment [2]: qHTS of pediatric cancer cell lines to identify multiple opportunities for drug repurposing: Primary screen for SJ-GBM2 cells (AID 1347091). Note: potency is the fitted concentration of half-maximal effect. In short, it runs like this:
as §1
In general terms: qHTS replaces the single test concentration by a dilution series.

Experiment [3] is described as follows: qHTS of pediatric cancer cell lines to identify multiple opportunities for drug repurposing: Primary screen for A673 cells (AID 1347092). Note: nearly all actives have a fitted effect of over 45% in size. Note: potency is the fitted concentration of half-maximal effect. Summed up:
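48 h compound exposure, A673, 500-1,000 cells/well, 37 degrees C/5% CO2. MIPE: 11-point, 0.78 nM-46 µM; NPC: 8-point, 0.59 nM-46 µM (final). Readout CellTiter-Glo luminescence after 15 min RT.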

The nature of experiment [4]: qHTS of pediatric cancer cell lines to identify multiple opportunities for drug repurposing: Primary screen for SK-N-MC cells (AID 1347093). Note: series mostly up to about 46 µM. Summed up:
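Metabolically active cells were quantified by ATP-dependent luminescence (CellTiter-Glo, 15 min at room temperature) following 48 h treatment. Cells had been plated at 500-1,000 per well and settled for 5 h beforehand.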

A short description of experiment [5]: qHTS of pediatric cancer cell lines to identify multiple opportunities for drug repurposing: Primary screen for BT-37 cells (AID 1347094). Note: potency is the fitted concentration of half-maximal effect. In short, it runs like this:
(§2)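 Quantitative HTS format: each compound titrated (MIPE 11 points from 0.78 nM, NPC 8 points from 0.59 nM) onto cells plated 5 hours earlier. After 48 h at 37 degrees C, CellTiter-Glo luminescence was recorded.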

Experiment [6] can be described thus: qHTS of pediatric cancer cell lines to identify multiple opportunities for drug repurposing: Primary screen for U-2 OS cells (AID 1347096). Note: nearly all actives have a fitted effect of over 50% in size. Note: potency is the fitted concentration of half-maximal effect. Summed up: (§3)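 Viability after 48 h compound treatment at 37C, 500-1,000 cells/well, read as ATP luminescence with CellTiter-Glo. Primary screens used 11-point (MIPE, 0.78 nM-46 µM) or 8-point (NPC, 0.59 nM-46 µM) final concentrations; follow-up screens used 11-point dilutions.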

The nature of experiment [7]: qHTS of pediatric cancer cell lines to identify multiple opportunities for drug repurposing: Primary screen for Saos-2 cells (AID 1347097). Note: nearly all actives have a fitted effect of over 40% in size. Note: potency is the fitted concentration of half-maximal effect. Summed up:
as §2

A short description of experiment [8]: qHTS of pediatric cancer cell lines to identify multiple opportunities for drug repurposing: Primary screen for SK-N-SH cells (AID 1347098). Note: nearly all actives have a fitted effect of over 65% in size. Note: potency is the fitted concentration of half-maximal effect. Summed up: (§4)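 Cells (500-1,000/well) rested 5 h, then received compounds for 48 h; metabolically active cells were measured by CellTiter-Glo luminescence. Final concentrations spanned up to 46 µM (MIPE, 11-point) or 0.59 nM-46 µM (NPC, 8-point) in primary screens, 11-point in follow-ups.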

A short description of experiment [9]: qHTS of pediatric cancer cell lines to identify multiple opportunities for drug repurposing: Primary screen for NB1643 cells (AID 1347099). Note: nearly all actives have a fitted effect of over 50% in size. Note: potency is the fitted concentration of half-maximal effect. Summed up:
as §2

The nature of experiment [10]: qHTS of pediatric cancer cell lines to identify multiple opportunities for drug repurposing: Primary screen for LAN-5 cells (AID 1347100). Note: potency is the fitted concentration of half-maximal effect. In short, it runs like this: as §3
Experiment [11] can be described thus: qHTS of pediatric cancer cell lines to identify multiple opportunities for drug repurposing: Primary screen for BT-12 cells (AID 1347101). Note: nearly all actives have a fitted effect of over 25% in size. Note: potency is the fitted concentration of half-maximal effect. In short, it runs like this:
as §4

A short description of experiment [12]: qHTS of pediatric cancer cell lines to identify multiple opportunities for drug repurposing: Primary screen for Rh18 cells (AID 1347102). Note: nearly all actives have a fitted effect of over 65% in size. Note: potency is the fitted concentration of half-maximal effect. In short, it runs like this: as §3
Experiment [13] in a line: qHTS of pediatric cancer cell lines to identify multiple opportunities for drug repurposing: Primary screen for OHS-50 cells (AID 1347103). Note: nearly all actives have a fitted effect of over 40% in size. Note: potency is the fitted concentration of half-maximal effect. Summed up:
as §4

Experiment [14] in a line: qHTS of pediatric cancer cell lines to identify multiple opportunities for drug repurposing: Primary screen for RD cells (AID 1347104). Note: nearly all actives have a fitted effect of over 55% in size. Note: potency is the fitted concentration of half-maximal effect. In short, it runs like this: as §2
Experiment [15] is described as follows: qHTS of pediatric cancer cell lines to identify multiple opportunities for drug repurposing: Primary screen for MG 63 (6-TG R) cells (AID 1347105). Note: nearly all actives have a fitted effect of over 50% in size. Note: potency is the fitted concentration of half-maximal effect. Summed up:
as §2

Experiment [16] in a line: qHTS of pediatric cancer cell lines to identify multiple opportunities for drug repurposing: Primary screen for Rh30 cells (AID 1347107). Note: series mostly up to about 46 µM; nearly all actives have a fitted effect of over 75% in size. Summed up:
as §3

A short description of experiment [17]: qHTS of pediatric cancer cell lines to identify multiple opportunities for drug repurposing: Confirmatory screen for NB1643 cells (AID 1347109). Note: nearly all actives have a fitted effect of over 45% in size. In short, it runs like this: as §3
A short description of experiment [18]: qHTS of pediatric cancer cell lines to identify multiple opportunities for drug repurposing: Primary screen for NB-EBc1 cells (AID 1347095). Note: potency is the fitted concentration of half-maximal effect. Summed up:
as §2

The nature of experiment [19]: qHTS of pediatric cancer cell lines to identify multiple opportunities for drug repurposing: Primary screen for control Hh wild type fibroblast cells (AID 1347106).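 Note: series mostly up to about 46 µM; a drop in luminescence marks cytotoxicity and a rise apparent proliferation; nearly all actives have a fitted effect of over 55% in size.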 In short, it runs like this: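 Cells (500-1,000/well) in growth media were settled 5 h at 37 degrees C, then given compounds for 48 h. Viability was read as CellTiter-Glo luminescence. Primary runs used MIPE at 11 points (0.78 nM-46 µM) and NPC at 8 points (0.59 nM-46 µM); follow-ups used 11 points.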

Experiment [20] is described as follows: qHTS of pediatric cancer cell lines to identify multiple opportunities for drug repurposing: Primary screen for Rh41 cells (AID 1347108). Note: nearly all actives have a fitted effect of over 70% in size. Note: potency is the fitted concentration of half-maximal effect. Summed up: as §2

On to `CN(C)c1nc(Cc2ccc(NC(=O)c3ccc(C(F)(F)F)cc3)cc2)nc(N(C)C)c1CC(=O)O`, for which the Potency entry in [1], in [2], in experiment [3], in [4], in experiment [5] and in [6] was “inactive” each time. Also, the Potency entry in experiment [7], in experiment [8], in experiment [9], in [10], in experiment [11] and in experiment [12] was “inactive” in each case. In addition, the Potency result in [13], in experiment [14], in experiment [15] and in experiment [16] was “inactive” throughout.
As to `COC1CCC(C(=O)c2ccc3nc4c(cc3c2)CCCO4)CC1` (stereo not given), the Potency result in experiment [1], in experiment [6], in experiment [12] and in experiment [17] was “inactive” in each case. Also, the Potency in [2] was 18.7 µM (active); in experiment [3] it was 23.5 µM (active); in experiment [11], 1.93 µM (active); in experiment [13] it was 12.2 µM (active); in experiment [14], 26.4 µM (active).
In the case of `CN(C)CCCNC(=O)c1ccc(-c2cc(O)c3ncccc3c2)cc1`, the Potency entry in [1], in experiment [2], in [6], in [10], in experiment [12] and in [15] was “inactive” in each case. Further, in [3], the Potency is 23.5 µM (active).
`CC[C@H](NC(=O)[C@H](C)NC)C(=O)N1C[C@@H](O)C[C@H]1Cc1c(-c2[nH]c3cc(F)ccc3c2C[C@H]2C[C@H](O)CN2C(=O)[C@H](CC)NC(=O)[C@H](C)NC)[nH]c2cc(F)ccc12`: the Potency in experiment [1] was 2.35 µM (active); in experiment [2] it was 0.0469 µM (active); in [3], 0.0118 µM (active); in experiment [5], 0.217 µM (active); in [18] it was 0.418 µM (active); in [7] it was 0.372 µM (active). In addition, the Potency is 0.372 µM (active) in experiment [10], 0.273 µM (active) in experiment [11] and 0.432 µM (active) in experiment [13]. In addition, the Potency result in experiment [6], in experiment [12] and in experiment [16] was “inactive” each time.
For `O=C(O)C1=CO[C@@H](O[C@@H]2O[C@H](CO)[C@H](O)[C@H](O)[C@H]2O)[C@@H]2C(CO)=CC[C@H]12`, the Potency result in experiment [1], in experiment [2], in experiment [3], in experiment [5], in [18] and in experiment [6] was “inactive” in each case. The Potency entry in experiment [9], in experiment [10], in experiment [11], in experiment [12], in [13] and in [14] was “inactive” throughout. The Potency entry in experiment [15] and in [16] was “inactive” throughout. Moreover, in [8], the Potency is 21.5 µM (active).
`CNc1nc(Nc2ccc(C(=O)N3CCOCC3)cc2OC)ncc1Cl`: the Potency result in experiment [1], in [2], in experiment [3], in experiment [5], in experiment [18] and in experiment [6] was “inactive” throughout. For the same molecule, the Potency result in [11], in experiment [12], in [14], in experiment [19] and in [20] was “inactive” in each case. The Potency in experiment [9] is 4.69 µM (active).
As to `CCN1CCN(c2ccc(Nc3cc(N(C)C(=O)Nc4c(Cl)c(OC)cc(OC)c4Cl)ncn3)cc2)CC1`, the Potency entry in experiment [1], in [3], in [5], in [6], in experiment [8] and in [9] was “inactive” each time. Further, the Potency result in experiment [11], in experiment [15], in [19] and in experiment [20] was “inactive” in each case. The Potency in experiment [2] was 18.7 µM (active); in experiment [18], 20.9 µM (active).
Take `Cc1ccc(C(=O)N(CCCN)[C@@H](c2nc3cc(Cl)ccc3c(=O)n2Cc2ccccc2)C(C)C)cc1`: the Potency in experiment [1] is 0.0015 µM (active); in experiment [2], 0.001 µM (active); in [3] it was 0.001 µM (active); in experiment [18], 0.001 µM (active); in experiment [7], 0.001 µM (active); in experiment [10], 0.001 µM (active). Further, the Potency in experiment [11] and in experiment [13] was 0.001 µM (active) in each case. The Potency result in experiment [6], in experiment [8], in experiment [19] and in experiment [16] was “inactive” each time.
Turning to `CCCCC[C@H](O)C=C[C@H]1[C@H](O)CC(=O)[C@H]1CC=CCCCC(=O)O`, the Potency entry in experiment [1], in experiment [2], in experiment [3], in experiment [18], in experiment [6] and in experiment [12] was “inactive” each time. Further, the Potency entry in experiment [13], in [14], in experiment [15], in experiment [19], in experiment [16] and in [20] was “inactive” each time.
For the molecule `O=C1CCCC(=O)C1C(=O)c1ccc(C(F)(F)F)cc1[N+](=O)[O-]`, the Potency entry in experiment [1], in [2], in [3], in experiment [18], in [6] and in [7] was “inactive” in each case. Further, the Potency entry in experiment [9], in experiment [10], in [11], in [12], in [13] and in [14] was “inactive” throughout. Further, the Potency entry in experiment [15], in experiment [16] and in experiment [20] was “inactive” throughout.
In the case of `CN(C)CCN(C)C(=O)c1ccc(NC(=O)Nc2ccc(-c3nc(N4CCOCC4)c4ccn(CC(F)(F)F)c4n3)cc2)cc1`, the Potency in experiment [1] is 1.48 µM (active); in [2], 0.105 µM (active); in [3], 2.96 µM (active); in experiment [5] it was 0.0485 µM (active); in experiment [18], 0.935 µM (active); in experiment [6] it was 4.69 µM (active). For the same molecule, the Potency in [7] is 0.418 µM (active); in experiment [8], 7.64 µM (active); in [9], 0.418 µM (active); in experiment [11], 3.06 µM (active); in experiment [12] it was 0.187 µM (active); in experiment [13] it was 0.0432 µM (active). Further, the results for the Potency in experiment [14], in experiment [15] and in experiment [20] were 0.372 µM (active), 0.187 µM (active) and 0.166 µM (active), respectively.
In the case of `NC(=O)c1ncn([C@@H]2O[C@H](CO)[C@@H](O)[C@@H]2O)n1`, the Potency result in [1], in experiment [2], in [3], in experiment [5], in experiment [6] and in experiment [7] was “inactive” in each case. In addition, the Potency entry in [8], in experiment [9], in [10], in experiment [12], in experiment [13] and in [14] was “inactive” in each case. Besides, the Potency entry in [15] and in experiment [16] was “inactive” throughout.
Consider `C[C@@H](O)[C@H]1C(=O)N2C(C(=O)OCOC(=O)C(C)(C)C)=C(SC3CN(C4=NCCS4)C3)[C@H](C)[C@H]12`, for which the Potency entry in experiment [1], in experiment [2], in [4], in experiment [5], in [18] and in [6] was “inactive” each time. The Potency result in [7], in experiment [8], in experiment [9], in experiment [10], in [11] and in [12] was “inactive” throughout. Besides, the Potency entry in [13], in experiment [14], in [15], in experiment [19], in experiment [16] and in [20] was “inactive” throughout.
In the case of `O=C(NCCCCN1CCOCC1)c1cc2ccccc2o1`, the Potency entry in experiment [1], in [2], in experiment [3], in experiment [5], in experiment [18] and in experiment [6] was “inactive” each time. For the same molecule, the Potency result in experiment [7], in experiment [9], in [10], in [11], in experiment [12] and in experiment [13] was “inactive” each time. The Potency result in [14], in [15], in experiment [19] and in experiment [20] was “inactive” throughout.

Source of the values: PubChem BioAssay (NCATS).
